Consider 41 compounds from PubChem BioAssay (EPA / NIEHS).

SMILES strings stand for the structures. Values joined by “and” are separate entries in the source; they are usually repeats but may differ in a detail not shown here. Equal entries are not always repeated. Inconclusive results are not listed. Where a structure was tested more than once in an assay, its records may differ in their call. Active and inactive are the calls of the source. The calls were made as follows, unless noted: active = hit-call score of the fitted dose curve at least 0.9, where 1 is the maximum; inconclusive = response in the unintended direction; inactive = score below 0.9.

Assay [1] relates to rat Norepinephrine Transporter (NET), gene 83511. Description: NVS_TR_rNET: NovaScreen (NVS) Transporter Assay for rat Norepinephrine Transporter (NET) (AID 2283373). In a few lines: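 Rat forebrain membranes; radioligand binding measured by filter-based scintillation counting 1 hour after dosing. Loss of specific binding versus DMSO baseline scored; primary screen in duplicate at 25 uM, actives followed up in concentration series.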

The target in assay [2] is human Dopamine Transporter (DAT), SLC6A3 (gene 6531) (UniProt Q01959). Nature of the assay: NVS_TR_hDAT: NovaScreen (NVS) Transporter Assay for human Dopamine Transporter (DAT) (AID 2283374).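 Also: activity means loss of bound radioligand signal relative to DMSO.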 In short, it runs like this:
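Cell-free radioligand displacement binding at human DAT, 1 h after dosing, with filtration and scintillation counting. Primary screen in duplicate at 25 uM, actives then in concentration series. Loss of bound signal versus DMSO scored.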

The target of assay [3] is human Norepinephrine Transporter (NET), SLC6A2 (gene 6530) (UniProt P23975). Nature of the assay: NVS_TR_hNET: NovaScreen (NVS) Transporter Assay for human Norepinephrine Transporter (NET) (AID 2283377).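 As to AC50: displacement of radioligand from human NET seen as loss of scintillation signal.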 In short, it runs like this:
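Cell-free radioligand binding using CHO-derived membrane protein expressing human NET, read by filter scintillation counting 1 h after dosing; loss of signal vs DMSO. Initial duplicate screen at 25 uM, actives retested in concentration series.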

Assay [4] concerns the target mouse Estrogen Receptor alpha (Era), Esr1 (gene 13982) (UniProt P19785). Description: NVS_NR_mERa: NovaScreen (NVS) Nuclear Receptor Binding Assay for mouse Estrogen Receptor alpha (Era) (AID 2283378).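 Also: hit means loss of bound radioligand signal relative to DMSO.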 In a few lines: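 Extracted mouse Era incubated with tritiated or iodinated radioligand plus test chemical, 18 h. Bound fraction separated on filters, counted by scintillation. DMSO = negative control/baseline; duplicate single-point at 25 uM, then concentration-response follow-up.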

Assay [5] has as its target Estrogen receptor (Homo sapiens) (UniProt P03372). Nature of the assay: OT_ERa_GFPERaERE_0480: Odyssey Thera (OT) 8-hour HeLa Transcription Induction Assay for Estrogen Receptor (AID 2283381; active = hit-call score of the fitted dose curve at least 0.9, where 1 is the maximum; inactive = score below 0.9). In short, it runs like this: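 HeLa cells expressing GFP reporter under estrogen response element, imaged 8 h after dosing. GFP induction quantified by high-content fluorescence microscopy image analysis; gain of signal fitted versus DMSO.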

Assay [6] shares this target. Description: OT_ERa_GFPERaERE_0120: Odyssey Thera (OT) 2-hour HeLa Transcription Induction Assay for Estrogen Receptor (AID 2283382). In short, it runs like this: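 HeLa cells were dosed for 2 h, then GFP reporter induction was quantified by fluorescence microscopy with high-content image analysis. Gain of signal fitted against DMSO baseline.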
For assay [7], the target named is Estrogen receptor beta (Homo sapiens) (UniProt Q92731). Nature of the assay: OT_ER_ERbERb_1440: Odyssey Thera (OT) 24-hour HEK293T Protein-Complementation Assay for Estrogen Receptor-beta/-beta Homodimer (AID 2283380).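 Also: scored as signal increase over DMSO baseline for both agonists and antagonists.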 In short, it runs like this: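 HEK293T cells stably expressing ER beta LBD (aa 310-547) homodimer fragment-complementation reporter, dosed 24 h. Cells formaldehyde-fixed, Draq5-stained; gain in nuclear (agonist) or nuclear plus cytoplasmic (antagonist) fluorescence versus DMSO read by laser scanning cytometry.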
Sequence of Estrogen receptor beta (Homo sapiens) (Q92731 whole entry, looked up, the tested form may be a part): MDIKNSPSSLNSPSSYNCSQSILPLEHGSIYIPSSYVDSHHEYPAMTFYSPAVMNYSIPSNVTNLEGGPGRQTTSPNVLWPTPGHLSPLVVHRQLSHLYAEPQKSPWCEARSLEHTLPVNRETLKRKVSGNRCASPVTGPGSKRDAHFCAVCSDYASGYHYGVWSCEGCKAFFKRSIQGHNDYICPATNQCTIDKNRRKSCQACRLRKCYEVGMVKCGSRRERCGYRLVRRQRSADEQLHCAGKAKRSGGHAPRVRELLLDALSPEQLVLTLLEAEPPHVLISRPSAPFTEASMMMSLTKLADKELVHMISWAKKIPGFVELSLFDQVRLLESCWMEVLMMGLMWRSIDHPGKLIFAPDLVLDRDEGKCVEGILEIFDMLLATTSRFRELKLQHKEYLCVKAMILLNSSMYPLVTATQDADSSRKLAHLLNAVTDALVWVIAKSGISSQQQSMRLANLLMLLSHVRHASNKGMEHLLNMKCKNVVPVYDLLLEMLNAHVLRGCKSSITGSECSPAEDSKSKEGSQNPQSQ

Assay [8] has as its target human Serotonin Transporter (SERT), SLC6A4 (gene 6532) (UniProt P31645). Nature of the assay: NVS_TR_hSERT: NovaScreen (NVS) Transporter Assay for human Serotonin Transporter (SERT) (AID 2283372). In a few lines:
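Radioligand binding to native SERT in human platelet membranes, read by filter-based scintillation counting 1 h after dosing. Primary screen in duplicate at 25 uM; actives followed up in concentration series; loss of signal versus DMSO baseline.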

In assay [9] the target is Agonist Androgen Response Element (ARE), AR (gene 367) (UniProt P10275). Description: OT_AR_ARELUC_AG_1440: Odyssey Thera (OT) 24-hour CHO-K1 Luciferase Assay for Agonist Androgen Response Element (ARE) (AID 2283379). In a few lines: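 CHO-K1 cells carrying an ARE-driven luciferase reporter were exposed to compounds for 24 h. Luminescence was then read after adding a D-luciferin/ATP mix, and activity was scored as a gain in signal over DMSO vehicle.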
Sequence of Agonist Androgen Response Element (ARE), AR (gene 367) (P10275 whole entry, looked up): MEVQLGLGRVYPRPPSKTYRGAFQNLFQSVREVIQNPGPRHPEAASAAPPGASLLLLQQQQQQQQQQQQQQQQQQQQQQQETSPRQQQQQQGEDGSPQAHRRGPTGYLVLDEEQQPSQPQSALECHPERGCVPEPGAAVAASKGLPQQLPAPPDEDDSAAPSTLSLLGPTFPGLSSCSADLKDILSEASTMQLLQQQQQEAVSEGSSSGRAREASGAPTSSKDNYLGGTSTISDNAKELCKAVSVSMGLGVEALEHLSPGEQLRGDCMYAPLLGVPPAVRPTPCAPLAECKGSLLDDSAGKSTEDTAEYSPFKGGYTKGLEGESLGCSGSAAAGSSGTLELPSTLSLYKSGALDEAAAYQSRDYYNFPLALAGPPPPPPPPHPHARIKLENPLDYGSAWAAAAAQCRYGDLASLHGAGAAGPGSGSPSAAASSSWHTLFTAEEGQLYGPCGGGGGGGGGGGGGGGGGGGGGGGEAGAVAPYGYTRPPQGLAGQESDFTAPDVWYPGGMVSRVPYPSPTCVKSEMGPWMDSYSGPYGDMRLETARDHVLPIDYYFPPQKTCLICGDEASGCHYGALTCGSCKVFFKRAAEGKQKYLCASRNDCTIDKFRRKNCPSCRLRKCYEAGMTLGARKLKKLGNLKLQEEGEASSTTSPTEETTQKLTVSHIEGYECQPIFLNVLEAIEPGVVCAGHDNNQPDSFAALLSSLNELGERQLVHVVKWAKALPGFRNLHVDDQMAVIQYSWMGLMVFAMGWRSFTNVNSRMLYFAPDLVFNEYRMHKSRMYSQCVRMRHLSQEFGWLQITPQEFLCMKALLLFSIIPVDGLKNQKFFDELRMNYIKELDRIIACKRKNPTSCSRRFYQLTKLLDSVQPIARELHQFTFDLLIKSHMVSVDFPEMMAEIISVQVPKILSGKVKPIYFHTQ

Sequence of human Norepinephrine Transporter (NET), SLC6A2 (gene 6530) (P23975 whole entry, looked up): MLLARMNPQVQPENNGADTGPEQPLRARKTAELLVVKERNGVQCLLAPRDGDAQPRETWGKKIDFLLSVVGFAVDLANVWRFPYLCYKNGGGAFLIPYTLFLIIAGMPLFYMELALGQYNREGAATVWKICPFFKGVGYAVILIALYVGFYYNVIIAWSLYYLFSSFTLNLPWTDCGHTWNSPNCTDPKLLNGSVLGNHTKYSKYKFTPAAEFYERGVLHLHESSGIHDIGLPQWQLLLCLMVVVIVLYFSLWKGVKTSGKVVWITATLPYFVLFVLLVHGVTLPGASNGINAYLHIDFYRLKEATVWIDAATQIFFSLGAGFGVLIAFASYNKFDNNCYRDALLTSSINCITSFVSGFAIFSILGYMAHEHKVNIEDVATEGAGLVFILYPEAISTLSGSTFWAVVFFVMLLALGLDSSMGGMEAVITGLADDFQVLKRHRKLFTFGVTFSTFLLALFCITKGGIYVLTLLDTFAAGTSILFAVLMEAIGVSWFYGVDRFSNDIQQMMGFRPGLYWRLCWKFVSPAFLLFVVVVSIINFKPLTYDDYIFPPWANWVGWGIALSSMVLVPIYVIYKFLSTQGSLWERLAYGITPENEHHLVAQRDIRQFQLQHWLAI
Sequence of human Dopamine Transporter (DAT), SLC6A3 (gene 6531) (Q01959 whole entry, looked up): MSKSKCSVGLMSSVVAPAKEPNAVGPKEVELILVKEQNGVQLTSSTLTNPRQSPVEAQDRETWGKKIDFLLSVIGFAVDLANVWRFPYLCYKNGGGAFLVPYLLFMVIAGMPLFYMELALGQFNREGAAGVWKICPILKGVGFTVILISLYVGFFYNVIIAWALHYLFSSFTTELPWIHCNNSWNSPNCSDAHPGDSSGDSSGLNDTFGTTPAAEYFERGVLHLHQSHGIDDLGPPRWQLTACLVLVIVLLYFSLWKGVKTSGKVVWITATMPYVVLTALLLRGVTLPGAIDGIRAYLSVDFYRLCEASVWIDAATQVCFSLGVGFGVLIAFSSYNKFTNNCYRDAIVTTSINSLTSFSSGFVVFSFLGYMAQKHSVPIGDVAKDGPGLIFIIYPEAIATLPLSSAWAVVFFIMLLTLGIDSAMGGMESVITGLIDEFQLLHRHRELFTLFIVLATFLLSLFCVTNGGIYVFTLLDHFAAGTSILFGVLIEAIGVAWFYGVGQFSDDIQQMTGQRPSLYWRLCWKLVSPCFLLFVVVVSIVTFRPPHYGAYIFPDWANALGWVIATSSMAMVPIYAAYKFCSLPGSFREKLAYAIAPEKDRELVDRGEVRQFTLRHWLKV
Sequence of Estrogen receptor (Homo sapiens) (P03372 whole entry, looked up): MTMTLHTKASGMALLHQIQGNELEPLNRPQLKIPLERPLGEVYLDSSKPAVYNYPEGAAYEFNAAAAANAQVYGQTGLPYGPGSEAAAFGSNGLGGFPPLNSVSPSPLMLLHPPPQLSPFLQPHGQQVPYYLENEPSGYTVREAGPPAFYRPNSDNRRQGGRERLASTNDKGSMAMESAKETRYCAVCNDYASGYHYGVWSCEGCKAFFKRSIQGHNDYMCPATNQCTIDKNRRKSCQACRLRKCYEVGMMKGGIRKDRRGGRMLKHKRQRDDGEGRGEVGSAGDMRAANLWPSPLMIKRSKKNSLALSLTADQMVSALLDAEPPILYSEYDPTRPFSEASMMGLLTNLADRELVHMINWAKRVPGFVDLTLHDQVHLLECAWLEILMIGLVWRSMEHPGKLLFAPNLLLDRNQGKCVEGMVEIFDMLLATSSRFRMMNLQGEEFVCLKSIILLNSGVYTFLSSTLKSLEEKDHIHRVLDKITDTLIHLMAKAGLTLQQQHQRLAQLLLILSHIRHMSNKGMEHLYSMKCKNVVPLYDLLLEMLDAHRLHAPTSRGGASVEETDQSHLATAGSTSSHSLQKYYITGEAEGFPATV
Sequence of mouse Estrogen Receptor alpha (Era), Esr1 (gene 13982) (P19785 whole entry, looked up): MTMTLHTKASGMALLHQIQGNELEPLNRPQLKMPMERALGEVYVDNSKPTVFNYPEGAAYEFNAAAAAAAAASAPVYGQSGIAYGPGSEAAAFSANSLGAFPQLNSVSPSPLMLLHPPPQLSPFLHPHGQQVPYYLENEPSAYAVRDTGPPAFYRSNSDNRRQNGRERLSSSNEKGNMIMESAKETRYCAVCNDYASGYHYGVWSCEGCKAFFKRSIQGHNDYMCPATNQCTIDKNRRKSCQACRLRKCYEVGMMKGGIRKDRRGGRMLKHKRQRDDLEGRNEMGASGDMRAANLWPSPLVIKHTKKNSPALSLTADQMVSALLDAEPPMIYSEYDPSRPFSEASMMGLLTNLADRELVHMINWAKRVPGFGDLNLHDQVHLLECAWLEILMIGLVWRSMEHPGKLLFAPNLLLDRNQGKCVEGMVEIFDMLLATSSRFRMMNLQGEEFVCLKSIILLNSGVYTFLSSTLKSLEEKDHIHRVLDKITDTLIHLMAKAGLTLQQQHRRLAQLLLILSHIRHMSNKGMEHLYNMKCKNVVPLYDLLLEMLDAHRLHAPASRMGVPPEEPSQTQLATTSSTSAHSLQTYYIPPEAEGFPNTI
Sequence of human Serotonin Transporter (SERT), SLC6A4 (gene 6532) (P31645 whole entry, looked up): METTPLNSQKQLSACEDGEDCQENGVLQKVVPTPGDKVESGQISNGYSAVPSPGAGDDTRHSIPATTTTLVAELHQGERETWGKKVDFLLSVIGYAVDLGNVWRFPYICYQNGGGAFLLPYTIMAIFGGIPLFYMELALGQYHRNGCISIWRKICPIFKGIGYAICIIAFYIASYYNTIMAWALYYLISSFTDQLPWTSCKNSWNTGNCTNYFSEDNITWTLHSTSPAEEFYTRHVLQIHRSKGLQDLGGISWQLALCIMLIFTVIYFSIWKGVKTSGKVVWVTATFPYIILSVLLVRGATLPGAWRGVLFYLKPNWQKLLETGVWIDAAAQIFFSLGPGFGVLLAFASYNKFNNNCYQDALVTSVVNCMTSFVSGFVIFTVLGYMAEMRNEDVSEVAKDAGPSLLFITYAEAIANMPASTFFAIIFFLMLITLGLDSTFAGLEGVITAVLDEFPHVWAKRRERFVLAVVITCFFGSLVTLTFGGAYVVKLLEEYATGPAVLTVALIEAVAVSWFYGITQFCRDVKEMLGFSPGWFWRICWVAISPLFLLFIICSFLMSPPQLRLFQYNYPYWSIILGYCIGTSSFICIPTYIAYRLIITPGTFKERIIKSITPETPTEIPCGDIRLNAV

With `CC(=O)NC1(c2cccc(F)c2)CCN(CC[C@@]2(c3ccc(Cl)c(Cl)c3)CN(c3ccccc3)C(=O)CO2)CC1`, the AC50 (as a rule, the concentration at which the activity in the assay is half-maximal) in [1] is 9.66 µM (active); in assay [2] it was 9.61 µM (active); in assay [3], 10.1 µM (active); in assay [6] it was 62.3 µM (active). The outcome in [4] and in assay [5] was inactive.
Regarding `CCc1nn(C2CCCCC2)c2cc(C3(C#N)CCC(C(=O)O)CC3)ccc12` (centres undefined), the result in [4], in assay [7], in [5] and in assay [6] was inactive.
Consider `c1ccc2cc3c(ccc4ccccc43)cc2c1`, for which the figures for the AC50 in assay [3] and in [6] were 14.7 µM (active) and 59.4 µM (active), respectively. Besides, the outcome in [4], in [5] and in assay [6] was inactive.
With `CC(C)CCCCCCOC(=O)CCCCC(=O)OCCCCCCC(C)C`, the compound was classed as inactive in [2], in assay [5] and in [6].
Consider `O=[N+]([O-])c1ccc(O)cc1`, for which the call in assay [3], in [4], in assay [5] and in [6] was inactive.
On to `CCN(CC)CCNc1ccc(CNC=O)c2sc3ccc(OC)cc3c(=O)c12`, for which the outcome in assay [8], in [1], in [7] and in assay [5] was inactive. Moreover, the half-maximal activity concentration (AC50) in [2] is 12.8 µM (active); in [3] it was 5.84 µM (active); in assay [4], 1.37 µM (active); in [6], 20.2 µM (active).
`NC(=O)N(O)[C@@H]1C=C[C@H](Oc2cccc(Oc3ccc(F)cc3)c2)C1`: the compound was called inactive in assay [8], in assay [1], in assay [5] and in [6]. Also, the concentration at half-maximal activity (AC50) in [2] was 0.489 µM (active); in assay [3], 15 µM (active); in [7], 66.9 µM (active).
As for `CCCCCCCCCCCCN1CCCC1=O`, the call in assay [4], in assay [7], in [5] and in [6] was inactive.
In the case of `CCCCOCCO`, the compound was called inactive in assay [5] and in assay [6].
With `N#C[C@@H]1CC(F)(F)CN1C(=O)CNC1CC2CCC(C1)N2c1ncccn1` (some centres undefined), the outcome in assay [9], in assay [7], in assay [5] and in [6] was inactive.
As for `Cc1ccc(S(=O)(=O)O)c(C)c1`, in [5], the AC50 is 24 µM (active) and the compound was called inactive. Also, in assay [6], the outcome was inactive.
Regarding `OCCC(F)(F)C(F)(F)C(F)(F)C(F)(F)C(F)(F)C(F)(F)F`, the outcome in assay [7] and in [5] was inactive. Besides, the AC50 in [6] was 11.6 µM (active).
Regarding `COc1ccc([N+](=O)[O-])cc1N`, the call in [7], in [5] and in [6] was inactive.
With `CN1CCC[C@H]1c1cccnc1`, the call in [7], in [5] and in assay [6] was inactive.
For the compound `c1ccc2c(c1)Cc1ccccc1-2`, the compound was called inactive in [7], in assay [5] and in [6].
For the compound `CC(C)(C)CC(C)(C)c1ccc(O)c(-n2nc3ccccc3n2)c1`, the call in assay [7], in assay [5] and in assay [6] was inactive.
Turning to `CCc1ccc(CCOc2ccc(CC3SC(=O)NC3=O)cc2)nc1` (centres undefined), the call in [7], in assay [5] and in assay [6] was inactive.
For the compound `CC(C)(C)c1cc(C(C)(C)C)c(O)c(C(C)(C)C)c1`, the AC50 in [7] is 66.3 µM (active). Also, the call in assay [5] and in assay [6] was inactive.
As to `Oc1cccc(O)c1`, the AC50 in assay [7] is 18 µM (active); in assay [5] it was 52.9 µM (active). Also, the result in assay [6] was inactive.
Consider `CN(C)C=O`, for which the compound was classed as inactive in assay [7], in assay [5] and in assay [6].
`O=C(OCCOCCOC(=O)c1ccccc1)c1ccccc1`: the result in assay [5] and in assay [6] was inactive.
Turning to `CN1CCN(c2ccccc2/C=C2\SCCN(c3ccc(Cl)c(Cl)c3)C2=O)CC1`, the call in assay [7] was inactive. Also, the AC50 in assay [5] was 19.5 µM (active); in assay [6] it was 68.3 µM (active).
For the compound `COC(=O)CCCCC(=O)OC`, the compound was classed as inactive in [5] and in assay [6].
Take `CCCCCCCCC(=O)O`: the result in assay [7], in assay [5] and in [6] was inactive.
Regarding `Cc1cc(CCN2CCN(c3nsc4ccccc34)CC2)cc2c1NC(=O)CC2(C)C`, the result in assay [9] and in assay [7] was inactive. Besides, the values for the AC50 in assay [5] and in assay [6] were 16.1 µM (active) and 15.3 µM (active), respectively.
In the case of `CCCCC(CC)COC(=O)CCCCC(=O)OCC(CC)CCCC` (centres undefined), the call in [7], in assay [5] and in assay [6] was inactive.
Take `CC(O)CO` (centres undefined): the call in assay [5] and in assay [6] was inactive.
Turning to `c1ccc2c(c1)ccc1ccccc12`, the call in assay [9], in assay [5] and in assay [6] was inactive.
Regarding `CC(=O)CC(C)(C)O`, the result in [9], in assay [7], in assay [5] and in assay [6] was inactive.
As to `CCCCCCC(=O)O`, the compound was called inactive in assay [7] and in assay [6].
Regarding `CCCCCCCCCCCCCCCS(=O)(=O)Oc1ccccc1`, the compound was classed as inactive in assay [7], in [5] and in assay [6].
As to `CC(O)C(=O)O` (centres undefined), the compound was classed as inactive in assay [5] and in [6].
For the compound `CC[C@H](C)[C@@H](C(=O)O)n1sc2ccccc2c1=O`, the outcome in assay [7], in assay [5] and in assay [6] was inactive.
On to `COCC(C)O` (centres undefined), for which, in [4], the concentration at half-maximal activity (AC50) is 11.5 µM (active). Moreover, the outcome in [5] and in assay [6] was inactive.
For `ClC1=C(Cl)C(Cl)(Cl)C(Cl)=C1Cl`, the result in [7], in assay [5] and in [6] was inactive.
For the compound `CCOC(=O)CC(O)(CC(=O)OCC)C(=O)OCC`, the result in assay [7], in [5] and in assay [6] was inactive.
As to `OC1CCCCC1`, the compound was called inactive in assay [4], in assay [5] and in assay [6].
With `Cc1cc(C)c(O)c(C)c1`, the compound was called inactive in assay [5] and in [6].
In the case of `C#C[C@]1(O)CC[C@H]2[C@@H]3CCC4=CC(=O)CC[C@@H]4[C@H]3CC[C@@]21C`, in [7], the AC50 is 29.3 µM (active) and 30.3 µM (active) and 22.2 µM (active); the outcome was inactive.
Regarding `CC(C)(C)c1cccc(C(C)(C)C)c1O`, the compound was called inactive in assay [5] and in [6].
Take `CCCCC(CC)COC(=O)CCCCC(=O)OCc1ccccc1` (centres undefined): the call in assay [7], in [5] and in [6] was inactive.
